“And” between values parts separate entries of the source, which are not always exact repeats. Equal values may be shown once.
Columns and labels:
[1] = molecular target: Glycogen synthase kinase-3 beta (Homo sapiens) (UniProt P49841); conditions: at 1 µM;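 further: reported values are mean percent inhibition of GSK3B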
[2] = molecular target: Homeodomain-interacting protein kinase 1 (Homo sapiens) (UniProt Q86Z02); conditions: at 0.1 µM
[3] = molecular target: Homeodomain-interacting protein kinase 1 (Homo sapiens) (UniProt Q86Z02); conditions: at 1 µM
[4] = molecular target: T1, Homeodomain-interacting protein kinase 4 (Homo sapiens) (UniProt Q8NE63); conditions: at 0.1 µM
T1 sequence (whole entry): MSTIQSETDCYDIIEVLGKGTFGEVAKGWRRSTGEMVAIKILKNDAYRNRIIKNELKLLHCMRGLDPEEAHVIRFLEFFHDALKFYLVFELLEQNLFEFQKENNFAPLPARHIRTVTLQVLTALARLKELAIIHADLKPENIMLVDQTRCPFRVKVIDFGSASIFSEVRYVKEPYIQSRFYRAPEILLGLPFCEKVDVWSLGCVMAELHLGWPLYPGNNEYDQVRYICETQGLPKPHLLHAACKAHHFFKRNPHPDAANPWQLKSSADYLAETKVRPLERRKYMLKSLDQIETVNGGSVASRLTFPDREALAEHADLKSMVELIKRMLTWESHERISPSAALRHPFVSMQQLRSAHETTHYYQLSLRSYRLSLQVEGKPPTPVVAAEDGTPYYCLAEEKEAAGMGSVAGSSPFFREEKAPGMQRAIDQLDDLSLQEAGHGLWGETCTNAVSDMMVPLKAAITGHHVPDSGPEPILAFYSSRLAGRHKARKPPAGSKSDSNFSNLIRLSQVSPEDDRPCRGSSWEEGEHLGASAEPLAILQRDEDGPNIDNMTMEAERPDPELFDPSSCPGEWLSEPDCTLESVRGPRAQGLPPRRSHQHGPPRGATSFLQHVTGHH

[5] = molecular target: T1, Homeodomain-interacting protein kinase 4 (Homo sapiens); conditions: at 1 µM
[6] = molecular target: Mitogen-activated protein kinase 9 (Homo sapiens) (UniProt P45984); conditions: at 0.1 µM
Mitogen-activated protein kinase 9 (Homo sapiens), sequence (P45984 whole entry, looked up): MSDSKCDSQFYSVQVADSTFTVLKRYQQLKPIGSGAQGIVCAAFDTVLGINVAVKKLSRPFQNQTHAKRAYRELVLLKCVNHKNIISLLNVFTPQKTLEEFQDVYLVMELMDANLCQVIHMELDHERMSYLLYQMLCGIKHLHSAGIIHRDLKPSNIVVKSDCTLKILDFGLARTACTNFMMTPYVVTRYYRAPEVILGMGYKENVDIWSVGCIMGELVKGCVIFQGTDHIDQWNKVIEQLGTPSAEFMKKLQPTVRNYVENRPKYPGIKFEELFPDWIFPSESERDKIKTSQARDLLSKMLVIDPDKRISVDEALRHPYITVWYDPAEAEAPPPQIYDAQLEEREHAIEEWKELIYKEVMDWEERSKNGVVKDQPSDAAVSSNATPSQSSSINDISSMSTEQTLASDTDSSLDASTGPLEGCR

[7] = molecular target: Mitogen-activated protein kinase 9 (Homo sapiens) (UniProt P45984); conditions: at 1 µM
[8] = molecular target: Mitogen-activated protein kinase 1 (Homo sapiens) (UniProt P28482); conditions: at 0.1 µM
Mitogen-activated protein kinase 1 (Homo sapiens), sequence (P28482 whole entry): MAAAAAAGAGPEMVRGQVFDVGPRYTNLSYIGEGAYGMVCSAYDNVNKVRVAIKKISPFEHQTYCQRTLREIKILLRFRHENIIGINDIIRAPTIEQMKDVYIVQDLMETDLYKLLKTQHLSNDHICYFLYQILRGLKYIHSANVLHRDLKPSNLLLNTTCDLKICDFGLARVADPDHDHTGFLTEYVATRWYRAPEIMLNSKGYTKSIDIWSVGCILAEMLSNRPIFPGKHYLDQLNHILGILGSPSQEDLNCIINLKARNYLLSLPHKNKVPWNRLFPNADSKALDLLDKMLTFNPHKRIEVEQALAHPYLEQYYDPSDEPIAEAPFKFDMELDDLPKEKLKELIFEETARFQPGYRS

[9] = molecular target: Mitogen-activated protein kinase 1 (Homo sapiens) (UniProt P28482); conditions: at 1 µM
[10] = molecular target: Mitogen-activated protein kinase 3 (Homo sapiens) (UniProt P27361); conditions: at 0.1 µM;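 further: each value is a mean inhibition figure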
Mitogen-activated protein kinase 3 (Homo sapiens), sequence (P27361 whole entry): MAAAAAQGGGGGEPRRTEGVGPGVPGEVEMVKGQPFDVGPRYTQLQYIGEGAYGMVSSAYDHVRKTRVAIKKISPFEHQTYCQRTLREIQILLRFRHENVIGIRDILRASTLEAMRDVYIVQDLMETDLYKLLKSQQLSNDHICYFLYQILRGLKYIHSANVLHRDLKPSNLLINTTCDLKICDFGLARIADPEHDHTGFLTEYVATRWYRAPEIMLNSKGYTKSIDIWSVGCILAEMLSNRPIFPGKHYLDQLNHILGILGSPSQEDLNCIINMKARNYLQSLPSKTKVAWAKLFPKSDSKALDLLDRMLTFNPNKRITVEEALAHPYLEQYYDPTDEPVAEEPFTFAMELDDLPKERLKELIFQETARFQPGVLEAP

Glycogen synthase kinase-3 beta (Homo sapiens), sequence (P49841 whole entry, looked up): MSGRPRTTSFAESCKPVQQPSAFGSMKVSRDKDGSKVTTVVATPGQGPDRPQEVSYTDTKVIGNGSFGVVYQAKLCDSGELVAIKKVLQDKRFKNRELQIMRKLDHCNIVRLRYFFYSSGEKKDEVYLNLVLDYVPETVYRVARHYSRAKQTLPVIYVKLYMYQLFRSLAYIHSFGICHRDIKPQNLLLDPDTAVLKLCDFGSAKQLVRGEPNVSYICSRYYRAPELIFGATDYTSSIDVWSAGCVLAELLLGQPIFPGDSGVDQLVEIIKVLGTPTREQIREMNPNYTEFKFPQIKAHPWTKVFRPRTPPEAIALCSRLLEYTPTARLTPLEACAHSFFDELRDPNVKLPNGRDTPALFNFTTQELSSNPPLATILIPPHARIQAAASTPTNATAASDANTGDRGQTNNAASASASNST
Homeodomain-interacting protein kinase 1 (Homo sapiens), sequence (Q86Z02 whole entry, looked up): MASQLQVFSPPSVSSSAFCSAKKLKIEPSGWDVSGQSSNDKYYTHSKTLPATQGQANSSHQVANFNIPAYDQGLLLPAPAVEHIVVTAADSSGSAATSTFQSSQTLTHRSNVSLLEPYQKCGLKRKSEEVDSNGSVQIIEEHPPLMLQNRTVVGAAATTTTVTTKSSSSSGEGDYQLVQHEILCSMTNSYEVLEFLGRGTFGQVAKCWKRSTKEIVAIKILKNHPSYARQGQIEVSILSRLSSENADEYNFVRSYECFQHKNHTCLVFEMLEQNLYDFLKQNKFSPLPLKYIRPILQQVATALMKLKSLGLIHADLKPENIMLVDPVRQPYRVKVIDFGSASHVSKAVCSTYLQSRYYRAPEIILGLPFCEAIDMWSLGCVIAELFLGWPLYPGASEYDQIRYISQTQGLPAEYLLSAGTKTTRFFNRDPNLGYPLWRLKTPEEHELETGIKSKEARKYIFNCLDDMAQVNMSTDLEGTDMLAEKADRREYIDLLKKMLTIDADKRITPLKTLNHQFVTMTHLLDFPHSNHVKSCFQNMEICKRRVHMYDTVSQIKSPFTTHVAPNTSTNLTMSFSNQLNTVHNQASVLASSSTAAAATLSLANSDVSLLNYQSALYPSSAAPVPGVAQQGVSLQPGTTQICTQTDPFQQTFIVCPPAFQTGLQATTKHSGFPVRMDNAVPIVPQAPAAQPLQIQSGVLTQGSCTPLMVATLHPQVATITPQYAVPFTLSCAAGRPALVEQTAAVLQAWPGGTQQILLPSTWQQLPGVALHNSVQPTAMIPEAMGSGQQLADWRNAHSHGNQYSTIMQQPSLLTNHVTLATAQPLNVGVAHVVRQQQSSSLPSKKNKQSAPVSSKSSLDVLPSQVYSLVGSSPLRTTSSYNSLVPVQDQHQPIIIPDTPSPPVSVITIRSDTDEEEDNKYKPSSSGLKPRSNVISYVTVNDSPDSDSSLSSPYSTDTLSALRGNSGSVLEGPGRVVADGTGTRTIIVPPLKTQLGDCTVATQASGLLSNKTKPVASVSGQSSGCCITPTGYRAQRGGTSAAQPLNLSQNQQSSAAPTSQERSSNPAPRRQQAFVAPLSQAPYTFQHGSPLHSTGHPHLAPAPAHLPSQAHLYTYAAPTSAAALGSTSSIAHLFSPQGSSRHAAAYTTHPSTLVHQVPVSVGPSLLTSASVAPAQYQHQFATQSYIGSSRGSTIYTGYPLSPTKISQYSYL

| SMILES | inhibition [1] | inhibition [2] | inhibition [3] | inhibition [4] | inhibition [5] | inhibition [6] | inhibition [7] | inhibition [8] | inhibition [9] | inhibition [10] |
| --- | --- | --- | --- | --- | --- | --- | --- | --- | --- | --- |
| O=C(O[C@H]1CN[C@H](C#Cc2cc3ncnc(Nc4ccc5c(ccn5Cc5cc(F)ccc5F)c4)c3s2)C1)N1CCOCC1 | 5.52% | 0.14% | -1.46% | 0.47% | 2.6% | 5.66% | 5.74% | 3.73% | 5.12% | 4.98% |
| CC1=C(C(=O)Nc2ccc3[nH]nc(C)c3c2)C(c2ccc(C(F)(F)F)cc2)CC(=O)N1 (stereo not given) | 10.3% | 3.11% | 7.43% | 3.59% | 7.18% | 2.4% | 3.81% | 6.06% | 35.1% | 3.88% |
| NS(=O)(=O)c1ccc(N/N=C2\C(=O)Nc3ccc(C(=O)NCc4ccncc4)cc32)cc1 | 77.1% | 10.9% | 42.5% | 12.2% | 45.9% | 2.55% | 8.96% | 14.9% | 55.3% | 5.64% |
| Nc1nonc1-c1nc2cnccc2n1C1CC1 | 68.1% and 62.1% | 0.55% and 0.39% | 17.3% and 12.3% | 3.8% and -0.76% | 11.1% and 7.82% | 3.59% and 0.44% | 6.52% and 2.72% | 3.14% and 2.36% | 7.51% and 3.94% | 4.9% and 2.96% |
| Cc1ccc(-c2cc3c(NC(=O)C4CC4)ncnc3o2)cc1 | 38.2% | 1.63% | 9.22% | 1.44% | 7.28% | 0.97% | 5.49% | 2.94% | 4.73% | 3% |
| Cn1c(-c2nonc2N)nc2cnccc21 | 41.6% | 0.83% | 13.9% | 0.63% | 4.4% | 0.7% | 4.16% | -1.97% | 2.95% | 0.55% |
| N#Cc1ccc2c(-c3ccnc(NC4CC4)n3)c(-c3ccc(F)cc3)nn2c1 | 45.1% | -2.11% | 0.75% | -0.93% | -1.01% | 17.2% | 71.1% | 1.33% | 4.26% | 0.07% |
| CNC(=O)c1ncccc1Nc1nc(Nc2cc3c(cc2OC)CCCN3C(=O)CN(C)C)nc2[nH]ccc12 | 14.6% | 3.08% | 22.2% | 3.67% | 13.5% | 3.07% | 9.19% | 3.01% | 6.21% | 2.44% |
| O=C(O[C@H]1CN[C@H](C#Cc2cc3ncnc(Nc4ccc(OCc5cccc(F)c5)c(Cl)c4)c3s2)C1)N1CCOCC1 | 4.2% | 1.86% | 0.81% | 2.71% | 4.99% | 3.19% | 7.19% | 7.72% | 5.38% | 4.82% |
| CCn1c(-c2nonc2N)nc2cncc(C(=O)NCCNC)c21 | 42.3% | 0.25% | 10.2% | -0.44% | 3.11% | 4.59% | 4.73% | 6.91% | 6.64% | 6.22% |
| Cc1c2ccc(N(C)c3ccnc(Nc4cccc(S(N)(=O)=O)c4)n3)cc2nn1C | 10.7% | -4.42% | -0.84% | -0.24% | 10.6% | 3.51% | 7.66% | 4.96% | 5.77% | 5.75% |
| CC(C)c1ccc(-c2cc(-c3c[nH]nc3-c3ccccn3)ccn2)cc1 | 3.51% | -2.26% | 0.99% | 0.13% | 3.76% | 0.51% | 2.5% | -0.73% | 2.22% | 0.86% |
| CNC(=O)c1cncc(/C=C/c2ccccc2C)c1 | 10.8% | 2.37% | 3.05% | 3.2% | 3.78% | 3.59% | 5.08% | 7.05% | 5.85% | 4.41% |
| CN(C)CCNC(=O)Nc1ccc(N(C)c2ccnc(Nc3ccc(CS(C)(=O)=O)cc3)n2)cc1 | 4.47% | 0.8% | 4.6% | 0.19% | 3.28% | 4.37% | 5.22% | 5.77% | 4.8% | 2.98% |
| COc1cc(Nc2ncc(-c3ccccc3)o2)cc(OC)c1 | 11.5% | 1.55% | 17.1% | 2.58% | 12.5% | 3.25% | 3.23% | 10.2% | 6.06% | 5.39% |
| CC1=C(C(=O)Nc2ccc3[nH]ncc3c2)C(c2ccc(F)cc2)N=C(c2ccc(C(F)(F)F)nc2)N1 (stereo not given) | 4.71% | 0.16% | 2.28% | 0.68% | 1.53% | 1.61% | 4.98% | -1.73% | 3.17% | 1.81% |

| SMILES | inhibition [1] | inhibition [2] | inhibition [3] | inhibition [4] | inhibition [5] | inhibition [6] | inhibition [7] | inhibition [8] | inhibition [9] | inhibition [10] |
| --- | --- | --- | --- | --- | --- | --- | --- | --- | --- | --- |
| COc1c(C(N)=O)cc(-c2ccc(Cl)cc2)cc1-c1ccc(S(N)(=O)=O)cc1 | 2.65% | -1.29% | -0.59% | 0.4% | 1.94% | 3.46% | 8.22% | 5.87% | 5.86% | 4.58% |
| FC(F)(F)CNc1nccc(-c2cnn3ncccc23)n1 | 6.02% | 0.25% | 10.2% | -0.95% | 3.01% | 2.29% | 4.42% | 3.24% | 5.24% | 1.95% |
| COc1ccc(-c2nn3ncccc3c2-c2ccnc(Nc3ccc(F)c(F)c3)n2)cc1 | 5% | 3.8% | 4.38% | 1.49% | 1.58% | 7.25% | 23.9% | 4.91% | 5.09% | 3.11% |
| CN1CCC(n2cnc(-c3ccc(F)cc3)c2-c2ccnc(NCCO)n2)CC1 | 7.21% | 3.91% | 7.67% | 2.19% | 4.16% | 8.58% | 37.3% | 2.94% | 6.12% | 3.9% |
| NS(=O)(=O)c1ccc(N/N=C2\C(=O)Nc3cccc(CCc4ccncc4)c32)cc1 | 56.4% | -0.6% | 2.62% | 0.72% | 1.64% | -0.3% | 1.61% | 0.92% | 0.88% | -0.55% |
| COc1cccc(-n2ncc3c(N/N=C/c4ccc(C(=O)NCCN(C)C)cc4)ncnc32)c1 | 79.4% | 47% | 78.8% | 49.5% | 75.8% | 2.47% | 3.96% | 1.34% | 4.38% | 3.11% |
| COC(=O)Nc1nc2ccc(Oc3ccc(NC(=O)Nc4cc(C(F)(F)F)ccc4F)cc3)cc2s1 | 5.68% | -1.19% | 0.81% | 6.92% | 33.5% | -0.14% | 3.25% | -1.09% | 0.7% | 0.14% |
| COc1ccc(Nc2ncc(-c3ccccc3)o2)cc1OC | 33% | 8.4% | 28.6% | 3.61% | 22.6% | 2.69% | 8.77% | -0.07% | 1.54% | 1.12% |
| CS(=O)(=O)Nc1ccc(-c2ccc3c(NC(=O)C4CC4)n[nH]c3c2)cc1 | 5.37% | -0.91% | 5.67% | 0.27% | 5.43% | 2.01% | 3.22% | 4.95% | 1.75% | 2.3% |
| COc1cc(N2CCN(C(C)C)CC2)ccc1Nc1nc(Nc2cccc3ncccc23)c2cc[nH]c2n1 | 5.17% | -1.1% | 3.6% | 1.11% | 6.13% | 0.17% | 5.14% | -2.97% | -0.36% | -2.04% |
| CS(=O)(=O)CCNCc1ccc(-c2ccc3ncnc(Nc4ccc(OCc5cccc(C(F)(F)F)c5)cc4)c3c2)o1 | 3.05% | -0.56% | 2.78% | 0.9% | 7.06% | 3.75% | 7.64% | 5.63% | 5.84% | 4.22% |
| CC1(C)CC(n2cnc(-c3ccc(F)cc3)c2-c2ccnc(N)n2)CC(C)(C)N1 | 6.07% | -1.4% | -0.7% | -0.06% | 1.62% | -1.22% | 4.24% | -0.07% | -0.08% | 0.44% |
| CCCNc1cccc(-n2ncc3c(N/N=C/c4ccncc4)ncnc32)c1 | 68.7% | 2.78% | 13.5% | 4.71% | 27.7% | -0.25% | 6.14% | 1.61% | 1.54% | 1.28% |
| CS(=O)(=O)CCNCc1ccc(-c2ccc3ncnc(Nc4ccc(OCc5ccccc5)cc4)c3c2)o1 | 3.37% | -0.23% | 3.06% | 0.8% | 4.91% | 2.23% | 2.48% | 4.02% | 3.85% | 2.1% |
| Cc1cc(O)cc(C)c1/C=C/c1cncc(C(=O)OC(C)(C)C)c1 | 7.76% | 2.63% | 7.33% | 1.55% | 2.43% | 1.52% | 1.71% | 2.41% | 4.61% | 1.22% |
